Bioassay records (PubChem BioAssay)
BioA inh: blocks M. tuberculosis BioA enzyme activity; purified M. tuberculosis BioA enzyme, plate reader; AID 602481; 360,000 tested, 0.096% active; inhibition, % at 9.99 µM; in the data active means inhibition above about 40%
Rv3671c inh: inhibits the M. tuberculosis serine protease Rv3671c | inhibition, % at 5.96 µM | 320,000 tested, 0.048% active | AID 2606; in the data active means inhibition above about 38%;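 further: extracellular domain of Rv3671c used as enzyme; 0% = enzyme with DMSO and 100% = no enzyme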
Yp Topo-I inh: Y. pestis Topo-I inhibition via cleavage products. Y. pestis Topo-I cleavage product accumulation, plate reader. activity, % at 10 µM. 360,000 tested, 0.064% active; in the data active means activity above about 50%, passing the limit was not always enough
RecA intein inh: Mtb RecA intein splicing inhibition. cell-free RecA intein splicing, fluorescence. P9WHJ3. inhibition, % (no concentration beside the values). AID 2221. 290,000 tested, 0.75% active; in the data active means inhibition above about 30%;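 further: 0% = vehicle wells and 100% = reference inhibitor control wells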
Target sequence (P9WHJ3 whole entry, looked up): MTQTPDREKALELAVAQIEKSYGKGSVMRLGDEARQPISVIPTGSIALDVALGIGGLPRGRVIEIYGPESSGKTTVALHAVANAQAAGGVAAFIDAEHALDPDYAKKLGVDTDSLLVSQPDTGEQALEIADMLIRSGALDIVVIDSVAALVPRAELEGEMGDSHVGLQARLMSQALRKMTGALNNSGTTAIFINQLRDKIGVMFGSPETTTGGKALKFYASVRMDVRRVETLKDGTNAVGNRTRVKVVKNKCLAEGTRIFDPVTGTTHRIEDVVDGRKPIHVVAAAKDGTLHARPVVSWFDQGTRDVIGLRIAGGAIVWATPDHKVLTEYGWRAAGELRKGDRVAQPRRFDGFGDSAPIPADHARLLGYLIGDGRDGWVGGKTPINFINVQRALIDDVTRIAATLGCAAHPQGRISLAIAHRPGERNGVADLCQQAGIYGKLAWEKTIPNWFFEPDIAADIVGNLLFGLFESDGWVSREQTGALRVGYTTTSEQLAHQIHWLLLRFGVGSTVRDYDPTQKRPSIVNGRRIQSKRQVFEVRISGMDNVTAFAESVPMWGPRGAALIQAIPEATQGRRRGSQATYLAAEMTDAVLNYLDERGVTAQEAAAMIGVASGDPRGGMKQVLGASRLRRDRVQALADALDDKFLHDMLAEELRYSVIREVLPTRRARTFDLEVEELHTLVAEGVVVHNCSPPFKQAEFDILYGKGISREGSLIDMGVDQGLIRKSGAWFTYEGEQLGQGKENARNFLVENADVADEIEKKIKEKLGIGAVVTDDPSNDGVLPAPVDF
FadD28 binding: inhibitors of Mycobacterium tuberculosis FadD28 bisubstrate binding. FadD28 bisubstrate probe binding, fluorescence polarization. inhibition, % at 12.5 µM. 360,000 tested, 0.22% active; in the data active means inhibition above about 8.5%, passing the limit was not always enough
Mtb UGM inh: Mtb UDP-galactopyranose mutase inhibition; P9WIQ1; purified UGM, fluorescence polarization probe displacement; inhibition, % at 10 µM; 320,000 tested, 0.06% active; AID 504406; in the data active means inhibition above about 10%, passing the limit was not always enough
GFP chromo cs: counter-screen: blocks GFP chromophore formation | 2,100 tested, 83% active | cell-free GFP chromophore formation, fluorescence | shares compounds with RecA intein inh | AID 434968 | EC50, µM; call rule not given here
An asterisk follows results filed as active; x = no result shown. Sampled rows, rich in hits. Any-hit rate of the full collection: about 0.82%.

SMILES	BioA inh	Rv3671c inh	Yp Topo-I inh	RecA intein inh	FadD28 binding	Mtb UGM inh	GFP chromo cs
COc1ccc(-c2cnc3c(c2)C(=O)N([C@H](C)CO)C[C@@H](C)[C@H](CN(C)C(=O)C2CCCCC2)O3)cc1	3.3	x	x	x	x	x	x
O=C(C[C@@H]1CC[C@H]2[C@@H](COC[C@H](O)CN2Cc2cccc(C(F)(F)F)c2)O1)NCCc1ccncc1	0.0	x	x	x	x	x	x
Cc1[nH]nc2c1C(c1ccsc1C)C(C#N)=C(N)O2 (centres undefined)	x	2.2	-11.3	47.6*	-2.9	4.1	27.8*
Cc1ccc2c(c1Cl)NC(C(=O)O)C1CC(Sc3ccccc3[N+](=O)[O-])C(Cl)C21 (centres undefined)	x	4.4	-9.0	x	-10.9	0.6	x
COc1ccc(/C=C2/C(=O)N(c3ccccc3)N=C2C)cc1	-0.5	-154.7	-5.7	69.2*	-4.0	-0.4	3.19*
Cc1ccc(-c2[nH]nc3c2C(c2ccsc2)C(C#N)=C(N)O3)cc1 (centres undefined)	0.1	-3.2	1.8	65.2*	-4.9	-1.0	1.82*
Cc1ccc(SCc2[nH]nc3c2C(c2cccnc2)C(C#N)=C(N)O3)cc1 (centres undefined)	2.6	-15.7	-8.1	12.8	-1.5	0.8	x
O=C(CCN1C(=O)S/C(=C\C=C\c2ccccc2)C1=O)Nc1ccc(O)cc1	-1.8	-9.2	-1.1	5.7	-0.9	1.5	x
CS(=O)(=O)c1nc([N+](=O)[O-])nn1CCCc1ccccc1	x	-2.4	3.8	51.2*	-2.5	-0.9	26.1*
O=C(N/N=C1\C/C(=N\NC(=O)c2ccncc2)c2ccccc21)c1ccncc1	3.1	-42.4	-5.2	94.6*	2.8	0.3	1.15*
N#CC1=C(N)Oc2n[nH]c(-c3ccncc3)c2C1c1ccsc1 (centres undefined)	x	-8.7	-5.0	53.8*	-2.1	2.0	38.4*
CN(C)CCCNC(=O)C[C@@H]1CC[C@@H](NC(=O)c2ccccc2F)[C@@H](CO)O1	-2.2	x	x	x	x	x	x
CCc1ccc(S(=O)(=O)Nc2ccc(O)c3ccccc23)cc1	0.3	-4.4	5.8	92.0*	-2.5	-0.5	0.151*
N#Cc1c(C#N)c(O)c2ccccc2c1O	-6.2	-2.7	-3.5	83.8*	-0.2	0.9	2.42*
C[C@H]1CN([C@@H](C)CO)C(=O)c2cccc(NC(=O)c3ccc(-c4nccs4)cc3)c2O[C@H]1CN(C)Cc1ccc2c(c1)OCO2	-1.0	x	x	x	x	x	x
[O-]C1=N/[N+](=C/c2ccccc2)CC1	-0.6	1.6	1.2	80.8*	-2.2	0.5	29.5*
COc1cc(-c2[nH]nc3c2C(c2ccco2)C(C#N)=C(N)O3)cc(OC)c1OC (centres undefined)	x	-0.9	-6.1	79.2*	-5.8	-4.9	9.14*
C[C@@H]1CCCCO[C@@H](CN(C)C(=O)Nc2cccc3ccccc23)[C@@H](C)CN([C@@H](C)CO)C(=O)c2cc(NC(=O)NC3CCCCC3)ccc2O1	-1.0	x	x	x	x	x	x
O=C(O)c1ccc(NC2=C(n3nnc4ccccc43)C(=O)c3ccccc3C2=O)cc1	x	-108.1	-5.2	88.4*	-0.6	2.3	5.58*
CCOc1cc(/C=N/NC(=O)c2cccnc2)ccc1OCC(N)=O	x	0.0	2.9	3.0	-0.5	0.0	x
CCC(=O)N(C)C[C@H]1Oc2cc(C#CCOC)ccc2S(=O)(=O)N([C@H](C)CO)C[C@@H]1C	3.1	x	x	x	x	x	x
COc1ccc(-c2ccc3n(c2=O)C[C@@H]2[C@@H](CO)[C@H](C(=O)N(C)C)[C@H]3N2Cc2cccnc2)cc1	2.8	x	x	x	x	x	x
C[C@H](CO)N1C[C@H](C)[C@@H](CN(C)C)Oc2ccc(NS(=O)(=O)c3ccc(Cl)cc3)cc2CC1=O	-4.3	x	x	x	x	x	x
C=CCNC(=O)[C@@H]1[C@H]2C(=O)O[C@H](c3ccccc3)[C@H](c3ccccc3)N2[C@H](c2ccccc2OCCO)[C@@]12C(=O)N(C(=O)OCCOC)c1ccc(C#CCC(C(=O)OC)C(=O)OC)cc12	-0.9	x	x	x	x	x	x
Cc1[nH]nc2c1C(c1ccsc1)C(C#N)=C(N)O2 (centres undefined)	-0.8	4.1	-5.4	82.6*	-2.9	-2.4	39.3*
C/C=C/c1ccc2c(c1)O[C@@H](CN(C)C(=O)C1CC1)[C@H](C)CN([C@@H](C)CO)S2(=O)=O	-0.5	x	x	x	x	x	x
OC(COC(c1ccc(Cl)cc1)c1ccc(Cl)cc1)CN1CCc2ccccc2C1 (centres undefined)	1.6	-4.3	31.2	30.3*	-4.3	-1.0	>38
